From the supplement of paper PMC6555819

What was measured:
Assay in all cases: PBM binding z-score (relative to random genomic background probes); higher = stronger binding; sequences stand for … in GC…GCGATTGACAGCGTAGAATGAAGG
[1] = system: PPARg:RXRa DBDmut IVT, anti-RXR (DBD mutation: RXRa K156A/R161A, NR concentration 270 nM, RXRa partner concentration 90 nM)
Method in brief: (§1)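 For binding z-scores, the reference was random background probes on custom Agilent 4×180K protein-binding microarrays. These arrays were incubated 1 h with ligand-free nuclear receptor dimers in PBS pH 7.4, 2% milk, 0.02% Triton X-100, 1 mM DTT, 0.2 mg/mL BSA and 0.4 mg/ml salmon testes DNA. Fluorescence was scanned after antibody detection of each partner (one per run) and regression-normalized.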

[2] = system: PPARg:RXRa IVT, anti-PPARg (NR concentration 270 nM, RXRa partner concentration 90 nM)
Method in brief: as §1

[3] = system: PPARg DBDmut:RXRa IVT, anti-PPARg (DBD mutation: PPARg1 K132A/R137A, NR concentration 270 nM, RXRa partner concentration 90 nM)
Method in brief: as §1

[4] = system: PPARg DBDmut IVT, anti-PPARg (DBD mutation: PPARg1 K132A/R137A, NR concentration 270 nM)
Method in brief: as §1

[5] = system: PPARg homodimer (NR concentration 180 nM)
Method in brief: as §1

[6] = system: PXR:RXRa (NR concentration 270 nM, RXRa partner concentration 90 nM)
Method in brief: as §1

[7] = system: PXR homodimer (NR concentration 270 nM)
Method in brief: as §1

[8] = system: RARa:RXR (NR concentration 270 nM, RXRa partner concentration 90 nM)
Method in brief: as §1

[9] = system: RARa homodimer (NR concentration 270 nM)
Method in brief: as §1

[10] = system: RARb:RXRa (NR concentration 270 nM, RXRa partner concentration 90 nM)
Method in brief: as §1

Sequence	PBM binding z-score [1]	PBM binding z-score [2]	PBM binding z-score [3]	PBM binding z-score [4]	PBM binding z-score [5]	PBM binding z-score [6]	PBM binding z-score [7]	PBM binding z-score [8]	PBM binding z-score [9]	PBM binding z-score [10]
ATCTCTAGGTAACCAAGTTAAGTGAATGCCGAAC	3.43	2.78	0.758	1.07	0.347	0.282	0.739	0.368	1.13	0.317
TGTCAAAGTTCAAAGGTAAGGTAAGTATCCACAC	0.662	4.2	2.56	2.04	6.17	5.8	5.17	6.32	2.15	5.2
CGTACAGGGTCAGCTAGGCCAGAGTAGGGACGGC	1.75	2.64	0.166	-0.287	1.47	2.28	-0.805	3.32	-0.147	4.16
ATACCAAGGAGATCGTGAGGTCGTTGATACTAAC	-0.488	-0.258	-0.211	0.112	0.128	1.65	1.21	0.973	-0.464	0.331
CCGACTGGGGCAAAGCTTACCATACTCAGTACGA	4.39	2.85	-0.291	-0.457	0.119	-0.708	-0.701	-0.665	-0.639	0.229
CCTACTGGGCCATTTAGAGGTCATTGATCATATG	3.95	4.32	0.156	0.0335	2.07	4.7	2.25	4.46	0.647	2.89
TCATATAGGTAATACAGGTGGAAGTCGGCATCTA	4.03	2.31	1.36	0.905	0.801	0.571	0.602	0.763	1.5	0.515
CAAACTAGGTCAACAGGTCAAAGTCCGCTTCCCG	8.61	8.71	4.74	3.76	4.14	4.32	1.23	5.98	3.05	4.81
AATACAGGGTCATCCTAGGCCAGAGTACGCACAG	2.5	4.16	1.89	1.39	2.39	5	0.711	4.8	1.41	4.46
ACTAGCAGCCCAAGGGTCACTCAAGATTAGTCCG	-0.509	1.13	-0.437	-0.614	1.34	2.97	0.208	3.58	0.48	3.27
AGTCAAAGTTCACTAGGTAACGCAAGATTCAGCT	3.01	4.84	0.915	1.01	2.5	3.77	2.6	3.32	1.39	4.93
ATCTCTAGGTAAACAAGTTCAGTGAATGCCGAAC	2.47	2.16	1.52	1.13	1.19	1.47	2.08	0.521	1.04	1.05
TCATATAGGTAATACAGGTGCAAGTCGGCATCTA	3.87	2.67	1.02	0.643	0.337	1.07	0.613	0.828	1.43	0.563
ATCTCAAGGTAAAAGTTCAGTGAATCCCGAGGAT	-0.133	1.48	0.958	1.4	0.853	2.03	1.43	2.15	0.0495	2.62
CCTCGGAGAACAACAGGAGGTCAGAGCTGCCAGA	-0.197	-0.0712	-1.48	-1.85	1.77	1.71	0.361	2.04	0.98	2.01
ATACCAAGGTGATCGTGAGATCGTTGATACTAAC	0.453	1.18	0.758	0.465	0.145	-0.151	-0.339	0.227	0.462	0.492
TCGAGTAGGTTACCAAGGGGGCATTCAGCTTTCT	3.32	4.07	4.92	5.1	1.17	2.98	0.477	2.6	-0.167	1.98
AGAATGAGGTTAAGATCGGGGAAACAGAATACAT	3.24	2.85	1.19	0.972	1.09	0.98	0.624	1.93	0.617	1.95
CTACCAAGGTGAACAAGGTCGTTGATTACTATTC	2.26	2.58	0.576	0.29	0.831	2.96	1.95	2.45	0.346	2.16
AGAACGAGGGCACGCTGGGTTGATAGCAGAGTAG	3.63	3.69	1.12	0.143	0.498	1.25	0.183	1.17	0.372	2.41
ATCTCTAGGTAAAAGTTCCGTGAATCCCGAGGAT	2.32	1.72	0.769	1.67	0.967	-0.0655	0.269	0.0824	0.505	0.237
CGTCCAAGGACAGAGAGGTCAGTGAATGCCGAGT	0.0804	0.561	-0.629	-1.01	1.79	3.01	3.16	2.48	0.679	3.33
GCTCGGAGGACAAGGGCAGAGCTTTGTCCGTAGA	-0.664	-0.527	-1.1	-1.88	-0.96	-0.518	-0.927	-0.516	-1.17	1.4
ACTCGGAGGACAAAGGTTAGAGCTACGCCAGTGA	0.161	1.72	-0.577	-0.0683	1.1	0.7	0.168	1.46	0.397	2.23
TCTGATAGGTCAACGATGGTCAGCTAATCTGCTA	3.63	3.48	0.759	0.735	2.17	3.01	-0.308	3.7	1.12	4.44
